IL1B secr inh = qHTS for Inhibitors of Inflammasome Signaling: IL-1-beta AlphaLISA Primary Screen; THP-1 LPS/ATP IL-1B secretion, AlphaLISA, 16 h; hits give low values; activity change, % at 57.5 µM; hit rate 4.7% among 360,000; in the data active means activity change below about -50%; inconclusive means mostly about -30% to -49%
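THP-1 cells pretreated 1 hr with compounds (up to 57.5 uM final), then stimulated with LPS (250 ng/mL final) plus ATP (1.25 mM final); secreted IL-1B measured by AlphaLISA after 16 hr, decreased signal indicating inhibition.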
ELG1 DNA repair = qHTS screen for small molecules that inhibit ELG1-dependent DNA repair in human embryonic kidney (HEK293T) cells expressing luciferase-tagged ELG1; Potency, µM (series often up to 46.1 µM), hits mostly inhibitors; HEK293T ELG1-luciferase reporter, luminescence, 16 h; DNA damage induced by 5-fluorouridine; hit rate 2.3% among 330,000; further: nearly all actives have a fitted effect of over 55% in size
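Step one: seed 2,000 cells per well. Step two: pin-transfer compound or DMSO alongside 5-fluorouridine. Step three: incubate 16 hr, 37 °C, 5% CO2. Step four: add ONE-Glo, wait 30 min, read luminescence.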
DT40 TDP1 CPT = qHTS for Inhibitors of human tyrosyl-DNA phosphodiesterase 1 (TDP1): qHTS in cells in presence of CPT | hit rate 12% among 420,000 | Potency, µM (doses to about 46.2 µM), hits mostly inhibitors | chicken DT40 Tdp1-/-;hTDP1 cells + 20 nM CPT, ATP luminescence, 48 h | AID 686979, 2013; further: nearly all actives have a fitted effect of over 55% in size
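Cell growth measured by CellTiter-Glo luminescence after a minimum 48 h, 37 C compound exposure with 20 nM CPT in Tdp1-knockout DT40 cells stably expressing hTDP1, seeded 400/well; qHTS titration format.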
HT1080NT lethal = qHTS for induction of synthetic lethality in tumor cells producing 2HG: qHTS for the HT-1080-NT fibrosarcoma cell line; HT-1080-NT fibrosarcoma viability, CellTiter-Glo ATP luminescence, 48 h; Potency, µM (doses to about 46.1 µM), hits mostly cytotoxic; hit rate 1.6% among 360,000;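 further: NT is the 2HG producing partner of a matched IDH1 knockdown line; nearly all actives have a fitted effect of over 55% in size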
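Read-out is CellTiter-Glo luminescence after 10 minutes at room temperature, following 48 hours' compound treatment of HT-1080-NT cells (750 cells/well, RPMI, 5% FBS, 37 degrees C).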
DT40 TDP1 no CPT = qHTS for Inhibitors of human tyrosyl-DNA phosphodiesterase 1 (TDP1): qHTS in cells in absence of CPT. DT40 Tdp1-/- hTDP1 cells, no CPT, ATP luminescence, 48 h. Potency, µM (titrated, usually from 46.2 µM), actives largely listed as inhibitors. hit rate 15% among 420,000. AID 686978, 2013; further: nearly all actives have a fitted effect of over 55% in size
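No-CPT arm: Tdp1-/-;hTDP1 DT40 cells (400/well) plus compounds, incubated ≥48 hr at 37 °C. Readout CellTiter-Glo luminescence.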
HT1080 IDH1KD tx = qHTS for induction of synthetic lethality in tumor cells producing 2HG: qHTS for the HT-1080-IDH1KD cell line. AID 686971, 2013. hit rate 2% among 360,000. Potency, µM (highest dose often 46.1 µM), most hits filed as cytotoxic. HT-1080 IDH1 knockdown viability, ATP luminescence, 48 h
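After a 2 h attachment period, IDH1KD HT-1080 cells took pin-transferred compound for 48 h at 37 °C; ATP-based luminescence after 10 min room-temperature reagent incubation reported viability.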
Numbers stand for hits; – = inactive; ? = inconclusive; · = no result shown. In the library only some 19% were active in any assay of this set; here they are far more common. Unless noted, the call rests on the fitted dose curve; in most records, active means well fitted curve in the direction sought with a large enough effect; inconclusive means small, poorly fitted or top-dose-only effect, or another doubt; inactive means no such curve, though single readings can be large; an effect the other way counts as inactive or inconclusive.

SMILES | IL1B secr inh | ELG1 DNA repair | DT40 TDP1 CPT | HT1080NT lethal | DT40 TDP1 no CPT | HT1080 IDH1KD tx
Cc1ccc(Cn2c(=O)n(CC3CCC(C(=O)N4CCOCC4)CC3)c(=O)c3sccc32)cc1 (centres undefined) | · | · | 21µM | · | 16µM | ·
COc1ccc(/C=C/C(=O)c2ccc(O)cc2)cc1CN1CCOCC1 | -133.2 | – | ? | – | 29.1µM | ?
CCN(C(=O)c1ccco1)c1nc(CC(=O)Nc2ccc(Cl)cc2)cs1 | – | ? | ? | – | 16µM | –
Cc1cccc(CNc2cc(-c3ccccc3C)ncn2)c1 | · | · | 15µM | · | 6.5µM | ·
COc1cccc(CN(C)CCCn2cnc(C(=O)Nc3ccc(C)c(C)c3)n2)c1 | – | · | 21µM | – | ? | –
CCCCNC(=O)C1C(c2ccccc2)=Nc2ccccc2N1C(=O)c1ccc(C)cc1 (centres undefined) | – | · | 13µM | ? | ? | ?
CN(C)C1CN(Cc2cn(Cc3cccc(C(F)(F)F)c3)nn2)S(=O)(=O)C1 (centres undefined) | – | · | – | – | – | –
COC(=O)c1ccc(CN(c2ccccn2)S(=O)(=O)c2ccccc2)cc1 | – | – | – | – | ? | –
O=C(CSc1ncnc2ccccc12)Nc1cc(S(=O)(=O)N2CCCCC2)ccc1Cl | – | 20.6µM | ? | – | 25.9µM | –
CCC(=NC)C1=C(O)CC(c2ccccc2)CC1=O (centres undefined) | – | – | – | – | – | –
Cc1cccc(OC(=O)c2nc(SCc3ccccc3F)ncc2Cl)c1 | · | · | – | · | – | ·
Cc1ccc(CNC(=O)[C@H](C)[C@H]2C[C@]2(C)[C@H](NC(=O)OCc2ccccc2)c2ccccc2)o1 | – | ? | ? | – | 16µM | –
CCC(Sc1nc2n[nH]c(C)c2c(=N)n1-c1ccc(C)c(Cl)c1)C(=O)N1CCOCC1 (centres undefined) | – | ? | ? | – | ? | –
CC(C)(C)c1ccc(C(=O)N2CCC2(C)C(=O)NCc2ccc3c(c2)OCO3)cc1 (centres undefined) | – | · | 12µM | – | 9.2µM | ?
COc1ccc(/C=N/Nc2nc(-c3ccc(C)cc3)c(NC(C)=O)s2)cc1OC | – | ? | – | – | – | –
CC(C)(C)OC(=O)C[C@@H]1C/C=C\C[C@H](CC(=O)N(CCO)Cc2ccccc2)C(=O)N[C@@H](c2ccccc2)COC1=O | – | ? | ? | – | ? | –
CCOc1ccc(N=C2NC(=O)S/C2=C\c2ccc(Cl)cc2)cc1 | – | – | – | – | – | ?
COCCn1c(SCC(=O)Nc2cccc(C)c2C)nc2c(oc3ccccc32)c1=O | · | · | – | · | – | ·
O=C(Nc1ccc(O)c2c(=O)cc(-c3cccc(Cl)c3)oc12)c1cccc(Cl)c1 | – | – | 7.3µM | – | 8.2µM | –
Cc1nc(C(F)(F)F)ccc1C(=O)N1CCCC(C)(C(=O)O)C1 (centres undefined) | – | · | – | – | – | –
COC(CNC(=O)CCc1c(C)nc2c(-c3ccc(F)cc3)c(C)nn2c1C)OC | – | – | – | – | ? | –
COc1ccc(NC(=O)C=C(C)C)cc1Cl | – | · | – | – | – | –
CN(C)c1ccc(/C=C(\C#N)C(=O)c2ccccc2)cc1 | – | – | – | – | – | –
Cc1ccc(-c2n[nH]c(=O)c3ccccc23)cc1S(=O)(=O)N(C)C | – | – | ? | – | ? | –
CCCNCC(O)Cn1c2ccccc2n2c(=O)cc(C)c(C#N)c12 (centres undefined) | – | ? | ? | – | ? | –
SMILES | IL1B secr inh | ELG1 DNA repair | DT40 TDP1 CPT | HT1080NT lethal | DT40 TDP1 no CPT | HT1080 IDH1KD tx
O=C(Nc1ccc(N2CCN(C(=O)c3ccc(Cl)cc3)CC2)cc1)c1cccs1 | – | – | – | – | – | –
COc1ccc(-n2nnnc2C2CCN(S(=O)(=O)c3ccc(C(C)(C)C)cc3)CC2)cc1 | · | · | – | · | – | ·
COc1cc2c(cc1NC(=O)C(c1ccccc1)c1ccccc1)CCCC2 | – | – | ? | – | 12µM | –
CCC(=O)Nc1ccc2nc(C3CC3)n(Cc3ccc(C(C)(C)C)cc3)c(=O)c2c1 | – | ? | 18µM | – | 15µM | –
CC(C)NC(=O)c1sc(=S)n2c1[nH]c(=O)c1ccc(C(=O)NCCc3ccc(Cl)cc3)cc12 | – | – | ? | – | ? | –
CC(C)NC(=O)N1CCC2(CC1)CCN(C(=O)c1cccc(F)c1)CC2 | · | · | – | · | – | ·
Cn1ccc2ccc(C3=CC(=O)C[C@H](c4ccc(F)cc4)C3)cc21 | – | ? | 7.3µM | – | 18µM | –
COCCCNC(=O)C[C@H]1C[C@H](C(=O)N(C(C)C)C(C)C)[C@@]2(C)c3[nH]c4cc(-c5ccco5)ccc4c3CCN2C1=O | ? | – | 16µM | – | 23µM | –
CN(C(=O)c1cccc(NC(=O)Cc2ccc(NC(=O)C3CCCN(C(=O)C4CC4)C3)cc2)c1)C1CCCCC1 (centres undefined) | – | · | – | – | – | –
O=C(O)C1CCN(c2nc(-c3ccccc3)nc3c2oc2ccccc23)CC1 | – | – | – | – | ? | –
COc1ccc(CCNC(=O)c2c(C)oc3ncn(C)c(=O)c23)c(OC)c1 | · | · | – | · | – | ·
Cc1ccc(-c2nnc3c(C(F)(F)F)nc4ccccc4n23)cc1 | – | – | 21µM | – | 21µM | –
COc1cccc(CNC(=O)[C@@H]2CCCN2C(=O)[C@@H]2CCCN2C(=O)c2cccs2)c1 | – | · | – | – | – | –
CCOC(=O)c1ccc(CN(Cc2ccc(F)cc2)S(=O)(=O)c2ccc(F)c(C(=O)Nc3ccc(Cl)cc3F)c2)cc1 | · | · | – | · | – | ·
O=C(NCCc1nc2ccccc2n1CCCOc1ccccc1)C1CCCCC1 | · | · | 10µM | · | 11µM | ·
O=C(c1ccccc1)N1CCN(c2ncnc3c2cnn3-c2ccccc2)CC1 | – | – | 23.1µM | – | 20.6µM | –
COCC(C)OC(=O)C(C#N)c1nc2ccccc2nc1N1CCN(Cc2ccccc2)CC1 (centres undefined) | -55.9 | 20.6µM | ? | – | ? | –
CCN1CCC(NCCc2ccc(F)cc2)CC1 | -54 | – | ? | – | ? | –
CCOc1ccccc1NC(=O)Cn1nnc(C(=O)NCc2ccco2)c1N | – | – | 0.0092µM | ? | 0.023µM | 0.041µM

High-throughput results: PubChem, National Center for Advancing Translational Sciences (NCATS)
